Laboratory results: PubChem BioAssay (NCATS)
Results filed as inconclusive are left out. Calls of active or inactive are those of the source. The call rests on the fitted dose curve; in most records, active means well fitted cell-killing curve with a large enough effect; inconclusive means small, poorly fitted or top-dose-only effect, or effect the other way; inactive means flat fitted curve, though single readings scatter. Where a SMILES comes first, the peptide text is derived from it. The star is where a group is joined. AMC = Cc1cc(=O)oc2cc(N*)ccc12; Cbz = O=C(OCc1ccccc1)*

Columns and labels:
Assay in all cases: Primary qHTS to identify gynecologic anti-cancer compounds using libraries of approved drugs and bioactive compounds (AID 1345084); further: nearly all actives have a fitted effect of over 55% in size
Details in all cases: Gynecologic cancer cell panel viability, ATPlite luminescence, 48 h; series mostly up to 57.5 µM
[1] = tested on: OV90
Procedure, shortened: (§1)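 Luminescence from the ATPlite ATP-monitoring reagent indicates viable cell number; lower signal means cytotoxicity. Cells received compound 16 h after seeding and were exposed for 48 h across five concentrations.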

[2] = tested on: PA-1
Procedure, shortened: as §1

[3] = tested on: SKOV3
Procedure, shortened: as §1

[4] = tested on: Tov-21-G
Procedure, shortened: as §1

[5] = tested on: Tov112D
Procedure, shortened: as §1
On the % scale 0 is the no-effect control and ±100 the full control effect.

C=CC(C)(O)CC/C=C(\C)C(=O)O[C@@H]1[C@@H](O)[C@H](OC(C)(C=C)CC/C=C(\C)C(=O)O)O[C@H](CO)[C@H]1OC(=O)/C(C)=C/CCC(C)(O)C=C (stereo not given in full)
inactive: Potency [1] | Potency [2] | Potency [3] | Potency [4] | Potency [5]

CC1=C2C(=O)C=C(CO)C2[C@H]2OC(=O)[C@H](C)[C@@H]2[C@@H](OC(=O)Cc2ccc(O)cc2)C1 (stereo not given in full)
inactive: Potency [1] | Potency [2] | Potency [3] | Potency [4] | Potency [5]

CC[C@H](NC(=O)c1c(O)c(-c2ccccc2)nc2ccccc12)c1ccccc1
inactive: Potency [1] | Potency [2] | Potency [3] | Potency [4] | Potency [5]

C[C@@H]1O[C@@H](O[C@H]2[C@H](OC(=O)[C@]34CCC(C)(C)C[C@H]3C3=CCC5[C@@]6(C)CC[C@H](O[C@@H]7O[C@H](CO[C@@H]8OC[C@H](O)[C@H](O)[C@H]8O[C@@H]8OC[C@@H](O)[C@H](O)[C@H]8O)[C@@H](O)[C@H](O)[C@H]7O)C(C)(C)C6CC[C@@]5(C)[C@]3(C)C[C@H]4O)O[C@H](CO)[C@@H](O)[C@@H]2O)[C@H](O[C@@H]2O[C@H](CO)[C@@H](O)[C@H](O)[C@H]2O)[C@H](O)[C@H]1O[C@@H]1OC[C@@H](O)[C@H](O[C@@H]2OC[C@@H](O)[C@H](O)[C@H]2O)[C@H]1O (stereo not given in full)
inactive: activity change, negative = cytotoxicity [1] -1.86% [at 6.55 µM] | activity change, negative = cytotoxicity [2] 1.34% [at 6.55 µM] | activity change, negative = cytotoxicity [3] 0% [at 6.55 µM] | activity change, negative = cytotoxicity [4] -2.86% [at 6.55 µM] | activity change, negative = cytotoxicity [5] 0.0551% [at 6.55 µM]

CN[C@H](CNC(=O)N1CCC[C@@H]([C@@H](OCCNC(=O)OC)c2cccc(Cl)c2)C1)C[C@H]1CCCOC1
inactive: Potency [1] | Potency [2] | Potency [3] | Potency [4] | Potency [5]

Cc1cc(=O)oc2cc(NC(=O)[C@H](CCC(=O)O)NC(=O)[C@H](CC(C)C)NC(=O)[C@H](CC(C)C)NC(=O)OCc3ccccc3)ccc12 (Cbz-Leu-Leu-Glu-{AMC})
inactive: Potency [1] | Potency [2] | Potency [3] | Potency [4] | Potency [5]

CC(/C=C/C=C(\C)C(=O)O[C@@H]1O[C@H](CO[C@@H]2O[C@H](CO)[C@@H](O)[C@H](O)[C@H]2O)[C@@H](O)[C@H](O)[C@H]1O)=C\C=C\C=C(C)\C=C\C=C(/C)C(=O)O[C@@H]1C[C@](O)(C(=O)O)C[C@@H](O)[C@H]1OC(=O)/C=C/c1ccc(O)c(O)c1
inactive: activity change, negative = cytotoxicity [1] 8.2% [at 11.6 µM] | activity change, negative = cytotoxicity [2] -12.7% [at 11.6 µM] | activity change, negative = cytotoxicity [3] 3.61% [at 11.6 µM] | activity change, negative = cytotoxicity [4] 0.602% [at 11.6 µM] | activity change, negative = cytotoxicity [5] -1.9% [at 11.6 µM]

Cc1occc(=O)c1O[C@@H]1O[C@H](COC(=O)CC(C)(O)CC(=O)O)[C@@H](O)[C@H](O)[C@H]1O (stereo not given in full)
inactive: Potency [1] | Potency [2] | Potency [3] | Potency [4] | Potency [5]

CCc1cccc2c3c([nH]c12)[C@@](CC)(CC(=O)O)OCC3
inactive: Potency [1] | Potency [2] | Potency [3] | Potency [4] | Potency [5]

CC(=C\C(C)O)/C=C(\C)C(=O)CC1CC(CC(N)=O)CC(=O)O1 (stereo not given)
inactive: Potency [1] | Potency [2] | Potency [3] | Potency [4] | Potency [5]

CC1(C)C(=O)CCC2(C)C1C(O)C=C1COC(=O)C12O (stereo not given)
inactive: Potency [1] | Potency [2] | Potency [3] | Potency [4] | Potency [5]

COc1cc(C(C)=O)ccc1O[C@@H]1O[C@H](CO[C@@H]2OC[C@@H](O)[C@H](O)[C@H]2O)[C@@H](O)[C@H](O)[C@H]1O
inactive: Potency [1] | Potency [2] | Potency [3] | Potency [4] | Potency [5]

COC(=O)C1=CO[C@@H](O[C@@H]2O[C@H](CO)[C@@H](O)[C@H](O)[C@H]2O)C2C1CC(O)C2C (stereo not given in full)
inactive: Potency [1] | Potency [2] | Potency [3] | Potency [4] | Potency [5]

CCCCCOC(=O)Nc1nc(=O)n(C2O[C@H](C)[C@@H](O)[C@H]2O)cc1F (stereo not given in full)
inactive: Potency [1] | Potency [2] | Potency [3] | Potency [4] | Potency [5]

Cc1cc(C)c2nc(-c3ccccn3)cc(C(=O)Nc3ccc(S(=O)(=O)Nc4onc(C)c4C)cc3)c2c1
inactive: Potency [1] | Potency [2] | Potency [3] | Potency [4] | Potency [5]

O=C(O)CCc1cccc(O)c1O[C@@H]1O[C@H](CO)[C@@H](O)[C@H](O)[C@H]1O
inactive: Potency [1] | Potency [2] | Potency [3] | Potency [4] | Potency [5]

C/C1=C\CC(C)(C)/C=C/C/C(C(=O)O)=C/CC1
inactive: Potency [1] | Potency [2] | Potency [3] | Potency [4] | Potency [5]

CC(=O)NC(Cc1ccccc1)C(=O)NC(C(=O)O)C(C)C (stereo not drawn) (Ac-Phe-Val-OH; configuration not given here)
inactive: Potency [1] | Potency [2] | Potency [3] | Potency [4] | Potency [5]

C[C@@H]1[C@H](O)[C@@H]2OC(=O)C3=C2[C@H](CCC3)[C@@]12C[C@@H](c1ccoc1)OC2=O
inactive: Potency [1] | Potency [2] | Potency [3] | Potency [4] | Potency [5]

CC(C)(O)C1CC=C(C(=O)OC[C@H]2O[C@@H](OC(=O)C3=CCC(C(C)(C)O)CC3)[C@H](O)[C@@H](O)[C@@H]2O)CC1 (stereo not given in full)
inactive: Potency [1] | Potency [2] | Potency [3] | Potency [4] | Potency [5]

COc1c2c(c(C)c3c1C(=O)OC3)OC1(C)CC(O)C34OC(O)(CCC3(C)C1C2)OC4(C)C (stereo not given)
inactive: Potency [1] | Potency [2] | Potency [3] | Potency [4] | Potency [5]
